In PubChem BioAssay (NCI):
This is part of a sample that, as a whole, favours compounds with a hit. Of some 83,000 tested, about 20% had one in any assay.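 Results are percent growth after 48 hours of single-concentration exposure. 100 means growth as in untreated cells, lower positive values show inhibition; negative values down to -100 show cell death.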 Values without a mark were called inactive. The source made the active and inactive calls. The calls were made as follows: active = growth percent below 10; inactive = the rest.

These compounds were tested on MDA-MB-468 breast (assay: NCI-60 one-dose screen, 48 h (100 = growth as untreated, 0 = no growth, -100 = all killed)). Settings: 10 µM unless noted.

Structure (SMILES)	growth
COc1cc(/C=N/NC(=O)c2cnn3c2NC(c2ccccc2)C3)cc(OC)c1OC (stereo not given)	62.8%
O=C(/C=C/c1sc(Cl)nc1Cl)c1ccc(Br)cc1	63.2%
CCNC(=S)NN	34.9%
NC1(N2SC(S)=C3CCCC=C32)CCCCC1	99.9%
NC(=O)CCC(C(=O)O)N1C(=O)c2ccc(O)cc2C1=O (stereo not given)	109%
O=C(NCc1ccccc1)c1cccc([N+](=O)[O-])c1	93.8%
COc1ccc(-c2nn(-c3cccc(Cl)c3)cc2/C=C2\C(=N)N(c3ccccc3)N=C2N)cc1	57.6%
O=CNc1ccc2c(c1)Cc1cccc(NC=O)c1-2	14.5%
COC(=O)c1ccc2[nH]c(O)c(C(=Nc3ccc(N(C)C(=O)CN4CCN(C)CC4)cc3)c3ccc([N+](=O)[O-])cc3)c2c1	85.9%
O=C1NC(c2ccc(Cl)c(Cl)c2)=C/C1=C\c1ccccc1	63.3%
O=C1Nc2cc(-c3ccncc3)ccc2/C1=C/c1ccc[nH]1	-15.9% (active)
COc1ccc(NC(=O)c2ccc3c(c2)nc(-c2ccc(Cl)cc2)n3-c2cc(C(C)(C)C)[nH]n2)cc1	87.5%
C#C[C@H]1CCCCCC1O (stereo not given in full)	99.3%
CCN(CC)CCNC(=O)c1c(C)[nH]c(/C=C2\C(=O)Nc3cc(NC(=O)NC(=O)c4ccc(OC)cc4F)ccc32)c1C	75.2%
COc1cccc2nc(Nc3cccc(NC(=O)c4cc(N5CCOCC5)cc(C(F)(F)F)c4)c3)ccc12	67.3%
